Reference: PubChem BioAssay (NCATS)
Results filed as inconclusive are left out. Active and inactive are the calls of the source. Unless noted, calls come from the whole dose curve; as a rule, active = well fitted curve in the direction sought with a large enough effect; inconclusive = small, poorly fitted or top-dose-only effect, or another doubt; inactive = no such curve, though single readings can be large; an effect the other way counts as inactive or inconclusive.

Columns and labels:
[1] = target: DNA polymerase III PolC-type (Bacillus subtilis (strain 168)) (UniProt P13267); assay: qHTS Validation Assay for the Inhibitors of DNA Replication in Gram-Positive Bacteria (AID 485295);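 note: PicoGreen fluorescence of double-stranded DNA made on primed circular M13 template; series mostly up to about 57 µM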
Outline: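 Reconstituted B. subtilis holoenzyme (Pol III, beta clamp, SSB, primase) was preincubated with compound at room temperature, then given single-stranded circular M13Gori plus dNTPs and NTPs. EDTA-containing PicoGreen stopped the reaction, and dsDNA product was read by fluorescence.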

[2] = target: Tumor susceptibility gene 101 protein (Homo sapiens) (UniProt Q99816); assay: qHTS Validation Assay for Iinhibitors of HIV-1 Budding by Blocking the Interaction of PTAP/TSG101 (AID 485342; calls by dose curve)
Sequence of Tumor susceptibility gene 101 protein (Homo sapiens) (Q99816 whole entry, looked up, the tested form may be a part): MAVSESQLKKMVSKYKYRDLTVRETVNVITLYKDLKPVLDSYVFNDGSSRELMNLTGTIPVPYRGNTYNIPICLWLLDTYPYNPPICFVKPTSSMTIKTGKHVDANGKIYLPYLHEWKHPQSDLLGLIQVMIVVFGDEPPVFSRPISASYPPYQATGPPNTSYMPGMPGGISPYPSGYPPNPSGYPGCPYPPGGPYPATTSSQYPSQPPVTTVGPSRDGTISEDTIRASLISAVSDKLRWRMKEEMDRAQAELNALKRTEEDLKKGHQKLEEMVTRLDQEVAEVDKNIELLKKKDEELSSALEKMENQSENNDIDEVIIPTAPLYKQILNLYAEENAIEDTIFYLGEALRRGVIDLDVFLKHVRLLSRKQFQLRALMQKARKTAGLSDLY
Outline: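 Tsg101 binding domain (10 uM final) in pH 7.5 HEPES/NaCl/Tween 20/EDTA/TCEP buffer was mixed with pin-transferred compounds, then FITC-labeled PTAP peptide (50 nM final) was added; after 20 min at r.t., fluorescence polarization was read.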

[3] = qHTS Validation Assay to Find Inhibitors of Chronic Active B-Cell Receptor Signaling (AID 485345; active = well fitted curve in the direction sought with a large enough effect in the main read-out, with a control signal flat, not every such curve was filed as active)
Outline: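 TMD8 ABC-DLBCL cells with dox-inducible green luciferase–IκBα fusion and red native luciferase; compounds 46 uM–3 nM, 4 h at 37C with doxycycline in 0.5% FBS IMDM. Green/red ratio normalized to basal and 10 uM MG-132.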

[4] = target: Beta-2 adrenergic receptor (Homo sapiens) (UniProt P07550); assay: qHTS validation assay of beta-arrestin-biased ligands of beta2-adrenergic receptor (AID 485366)
Sequence of Beta-2 adrenergic receptor (Homo sapiens) (P07550 whole entry, looked up): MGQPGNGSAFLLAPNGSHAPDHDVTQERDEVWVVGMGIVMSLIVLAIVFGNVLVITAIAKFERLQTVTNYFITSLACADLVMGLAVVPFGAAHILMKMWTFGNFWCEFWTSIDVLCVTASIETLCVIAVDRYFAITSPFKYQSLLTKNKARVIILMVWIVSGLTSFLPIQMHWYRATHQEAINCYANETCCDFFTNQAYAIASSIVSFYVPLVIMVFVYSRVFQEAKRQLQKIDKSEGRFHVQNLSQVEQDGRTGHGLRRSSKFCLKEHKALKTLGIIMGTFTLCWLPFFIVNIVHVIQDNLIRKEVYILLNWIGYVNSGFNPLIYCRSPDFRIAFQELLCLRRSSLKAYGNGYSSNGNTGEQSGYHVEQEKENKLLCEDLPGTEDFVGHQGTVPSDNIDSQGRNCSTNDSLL
Outline: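 Agonist activity is measured as luciferase luminescence downstream of beta-arrestin recruitment to recombinant beta2-AR in Tango cells. Exposure lasts 18 hr at 37 degrees C, and curves are categorized by r2, response size and activity.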

[5] = target: ATP-dependent 6-phosphofructokinase (Trypanosoma brucei brucei) (UniProt O15648); assay: qHTS Validation Assay to Find Inhibitors of T. brucei phosphofructokinase (AID 485368); details: outcome: dose series up to 57.5 µM
Outline: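 Inhibition derived from concentration-response curves of luminescence, ranked by r2, response size and curve class; the underlying reaction used 1.25 nM PFK, 0.1 mM ATP and 0.5 mM F6P, 45 min, room temperature.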

[6] = Quantitative high throughput screen for delayed death inhibitors of the malarial parasite plastid, 96 hour incubation (AID 488745); note: nearly all actives have a fitted effect of over 70% in size; note: potency is the fitted concentration of half-maximal effect
Outline: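 Decreased firefly luciferase luminescence indicates inhibited growth of reporter-integrated P. falciparum after two generations (96 h, 37 C, 5% CO2). Infected erythrocytes at 0.1% parasitemia, 2% hematocrit, in Albumax-supplemented RPMI 1640.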

[7] = Quantitative high throughput screen for delayed death inhibitors of the malarial parasite plastid, 48 hour incubation (AID 488752); note: nearly all actives have a fitted effect of over 65% in size; note: potency is the fitted concentration of half-maximal effect
Outline: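 One-generation (48 h) growth assay: a decrease in luciferase signal from an integrated reporter in P. falciparum-infected red cells (0.1% parasitemia, 2% hematocrit) after compound exposure at 37 C indicates parasite inhibition.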

[8] = target: Thioredoxin reductase 1, cytoplasmic (Rattus norvegicus) (UniProt O89049); assay: qHTS Assay for Substrates of Mammalian Selenoprotein Thioredoxin Reductase 1 (TrxR1) (AID 488772);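 note: series mostly up to about 57 µM; a drop in NADPH fluorescence below the no-compound background marks a TrxR1 substrate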
Sequence of Thioredoxin reductase 1, cytoplasmic (Rattus norvegicus) (O89049 whole entry, looked up): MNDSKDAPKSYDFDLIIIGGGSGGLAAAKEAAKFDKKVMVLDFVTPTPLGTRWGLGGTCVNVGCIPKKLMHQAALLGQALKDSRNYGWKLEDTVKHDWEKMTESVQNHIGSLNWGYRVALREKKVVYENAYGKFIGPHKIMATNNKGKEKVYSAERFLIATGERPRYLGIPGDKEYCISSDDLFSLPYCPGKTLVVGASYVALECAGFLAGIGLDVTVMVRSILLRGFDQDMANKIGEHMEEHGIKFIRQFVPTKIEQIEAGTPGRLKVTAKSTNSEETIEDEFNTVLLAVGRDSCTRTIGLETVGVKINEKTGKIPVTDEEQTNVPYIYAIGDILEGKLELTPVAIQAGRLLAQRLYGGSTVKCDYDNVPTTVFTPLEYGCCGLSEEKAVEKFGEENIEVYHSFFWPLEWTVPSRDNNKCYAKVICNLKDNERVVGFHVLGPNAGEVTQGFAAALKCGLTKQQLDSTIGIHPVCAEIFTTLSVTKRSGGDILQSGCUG
Outline: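 In this dual-purpose format, potential substrates are identified from the first fluorescence read after selenite addition, not from the 8-minute delta. Rat enzyme is preincubated with NADPH and then with compound at ~22 deg C.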

[9] = target: Flap endonuclease 1 (Homo sapiens) (UniProt P39748); assay: qHTS Validation Assay for the Inhibitors of Human Flap endonuclease 1 (FEN1) (AID 488816)
Outline: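 Steps: add FEN1 (10 nM reagent) or buffer only; pin compounds; hold 15 min at room temperature; start with substrate, 50 nM final; read at 0 and 15 min; correct, normalize and fit a four-parameter Hill curve.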

[10] = target: M-phase phosphoprotein 8 (Homo sapiens) (UniProt Q99549); assay: qHTS Validation Assay for Inhibitors for MPP8 Chromodomain Interactions with Methylated Histone Tails (AID 488949);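 note: AlphaScreen signal from MPP8 chromodomain bound to biotinylated H3K9me3 peptide; top concentration of the series differs between compounds; nearly all actives have a fitted effect of over 55% in size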
Sequence of M-phase phosphoprotein 8 (Homo sapiens) (Q99549 whole entry, looked up): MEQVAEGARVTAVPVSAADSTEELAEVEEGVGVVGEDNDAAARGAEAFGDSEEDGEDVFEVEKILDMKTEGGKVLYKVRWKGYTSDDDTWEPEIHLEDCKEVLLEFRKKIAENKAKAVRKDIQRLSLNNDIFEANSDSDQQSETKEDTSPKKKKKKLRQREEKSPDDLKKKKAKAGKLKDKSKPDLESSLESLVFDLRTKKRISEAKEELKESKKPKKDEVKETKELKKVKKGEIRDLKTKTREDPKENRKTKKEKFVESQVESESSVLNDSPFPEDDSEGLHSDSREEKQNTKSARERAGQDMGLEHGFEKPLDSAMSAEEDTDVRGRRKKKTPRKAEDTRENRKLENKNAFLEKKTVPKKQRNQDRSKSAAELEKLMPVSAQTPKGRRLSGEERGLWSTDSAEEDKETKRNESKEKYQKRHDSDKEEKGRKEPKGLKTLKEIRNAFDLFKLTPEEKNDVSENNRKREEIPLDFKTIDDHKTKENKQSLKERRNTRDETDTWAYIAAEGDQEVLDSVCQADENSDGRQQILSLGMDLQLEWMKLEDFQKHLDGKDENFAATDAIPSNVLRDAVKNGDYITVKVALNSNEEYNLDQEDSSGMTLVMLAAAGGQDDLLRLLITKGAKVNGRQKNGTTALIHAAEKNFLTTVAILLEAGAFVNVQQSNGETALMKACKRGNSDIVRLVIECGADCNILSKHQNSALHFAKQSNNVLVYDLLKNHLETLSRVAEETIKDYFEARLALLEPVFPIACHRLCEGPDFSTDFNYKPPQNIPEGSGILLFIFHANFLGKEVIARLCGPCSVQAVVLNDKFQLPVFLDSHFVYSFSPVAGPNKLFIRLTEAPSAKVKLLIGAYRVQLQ
Outline: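 MPP8 (50 nM) was preincubated with biotinylated H3(1-18)K9me3 peptide (50 nM) in PBS pH 7.4, 0.01% Tween-20 for 30 min at room temperature, then with compounds for 30 min; binding was detected by AlphaScreen.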

[11] = target: Chromobox protein homolog 1 (Homo sapiens) (UniProt P83916); assay: qHTS Validation Assay for Inhibitors of HP1-beta Chromodomain Interactions with Methylated Histone Tails (AID 488953);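 note: loss of AlphaScreen luminescence from HP1-beta binding biotinylated H3K9me3 peptide; series mostly up to about 110 µM; nearly all actives have a fitted effect of over 50% in size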
Sequence of Chromobox protein homolog 1 (Homo sapiens) (P83916 whole entry, looked up): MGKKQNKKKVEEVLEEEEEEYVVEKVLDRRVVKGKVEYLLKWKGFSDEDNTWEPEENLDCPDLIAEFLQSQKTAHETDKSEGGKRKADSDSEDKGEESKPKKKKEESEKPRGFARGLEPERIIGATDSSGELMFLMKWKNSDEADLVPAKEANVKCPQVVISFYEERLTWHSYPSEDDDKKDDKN
Outline: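 AlphaScreen proximity signal from streptavidin donor and nickel chelate acceptor beads (final 10 ug/mL) after 30 min dark incubation. Compounds had 30 min at room temperature with preformed complex of 50 nM HP1-beta and 50 nM b-H3(1-18)K9me3 in PBS pH 7.4 with 0.01% Tween-20.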

[12] = target: Transient receptor potential cation channel subfamily V member 1 (Homo sapiens) (UniProt Q8NER1); assay: HTS Assay for Compounds that Act as Enhancers of the Vanilloid Receptor 1 (AID 488979)
Sequence of Transient receptor potential cation channel subfamily V member 1 (Homo sapiens) (Q8NER1 whole entry, looked up): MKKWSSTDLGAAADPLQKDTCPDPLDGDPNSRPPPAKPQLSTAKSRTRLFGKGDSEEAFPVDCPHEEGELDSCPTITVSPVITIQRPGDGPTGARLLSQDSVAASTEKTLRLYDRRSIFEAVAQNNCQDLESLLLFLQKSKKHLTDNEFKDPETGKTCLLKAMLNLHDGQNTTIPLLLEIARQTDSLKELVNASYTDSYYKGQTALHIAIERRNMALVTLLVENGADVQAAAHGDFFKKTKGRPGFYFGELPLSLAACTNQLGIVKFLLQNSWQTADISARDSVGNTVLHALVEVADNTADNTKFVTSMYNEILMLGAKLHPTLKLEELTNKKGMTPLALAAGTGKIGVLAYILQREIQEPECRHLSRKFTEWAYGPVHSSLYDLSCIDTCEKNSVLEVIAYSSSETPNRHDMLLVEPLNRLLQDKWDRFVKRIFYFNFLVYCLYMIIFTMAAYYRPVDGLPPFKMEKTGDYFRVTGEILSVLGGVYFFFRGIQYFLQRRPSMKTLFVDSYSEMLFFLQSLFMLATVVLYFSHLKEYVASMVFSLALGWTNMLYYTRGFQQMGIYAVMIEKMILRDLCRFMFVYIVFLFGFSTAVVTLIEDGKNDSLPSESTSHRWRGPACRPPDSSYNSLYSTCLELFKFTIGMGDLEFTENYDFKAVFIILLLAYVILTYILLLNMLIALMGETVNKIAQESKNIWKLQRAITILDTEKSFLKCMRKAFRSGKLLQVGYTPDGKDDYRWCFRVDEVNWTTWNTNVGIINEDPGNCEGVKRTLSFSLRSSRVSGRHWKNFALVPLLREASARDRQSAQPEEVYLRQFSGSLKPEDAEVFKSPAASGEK
Outline: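 TRPV1-expressing cells loaded with Fluo-8 calcium dye; compounds added and calcium influx read kinetically for 3 min (agonist phase), then capsaicin at EC20 added and read 2 min more for enhancement. Fluorescence ex 480/em 520 nm.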

[13] = target: Thyrotropin receptor (Homo sapiens) (UniProt P16473); assay: qHTS Assay for Antagonists of the Thyroid Stimulating Hormone Receptor (AID 488980); note: series mostly up to about 58 µM
Sequence of Thyrotropin receptor (Homo sapiens) (P16473 whole entry, looked up): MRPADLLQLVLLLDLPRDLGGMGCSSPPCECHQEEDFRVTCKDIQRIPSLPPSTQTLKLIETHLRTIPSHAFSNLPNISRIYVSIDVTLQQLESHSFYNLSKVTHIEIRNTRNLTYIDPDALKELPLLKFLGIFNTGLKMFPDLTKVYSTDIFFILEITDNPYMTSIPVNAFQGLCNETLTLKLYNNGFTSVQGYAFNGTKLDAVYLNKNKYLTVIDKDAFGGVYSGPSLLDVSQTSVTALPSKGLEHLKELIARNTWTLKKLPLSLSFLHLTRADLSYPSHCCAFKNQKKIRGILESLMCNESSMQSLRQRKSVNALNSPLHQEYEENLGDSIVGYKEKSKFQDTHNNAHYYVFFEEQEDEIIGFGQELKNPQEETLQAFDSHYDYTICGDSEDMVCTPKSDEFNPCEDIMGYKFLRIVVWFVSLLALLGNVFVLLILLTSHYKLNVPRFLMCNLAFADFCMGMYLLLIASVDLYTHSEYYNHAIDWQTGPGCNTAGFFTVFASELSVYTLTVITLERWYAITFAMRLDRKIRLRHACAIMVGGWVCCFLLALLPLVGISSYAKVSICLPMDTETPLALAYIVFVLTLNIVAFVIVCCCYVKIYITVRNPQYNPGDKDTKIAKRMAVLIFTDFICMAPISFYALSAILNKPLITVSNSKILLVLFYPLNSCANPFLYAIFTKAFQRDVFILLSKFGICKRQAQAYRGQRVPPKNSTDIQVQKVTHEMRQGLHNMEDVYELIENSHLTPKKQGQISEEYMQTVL
Outline: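 HEK293 cells transfected with human TSHR, suspended in HEPES-buffered HBSS with 70 uM RO 20-1724, were treated with compounds plus TSH at EC80 (4 nM final). cAMP was measured by competitive HTRF (cryptate anti-cAMP antibody, cAMP-d2 acceptor).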

[14] = target: D(1A) dopamine receptor (Homo sapiens) (UniProt P21728); assay: HTS Assay for Allosteric Agonists of the Human D1 Dopamine Receptor: Primary Screen for Agonists (AID 488981)
Sequence of D(1A) dopamine receptor (Homo sapiens) (P21728 whole entry, looked up): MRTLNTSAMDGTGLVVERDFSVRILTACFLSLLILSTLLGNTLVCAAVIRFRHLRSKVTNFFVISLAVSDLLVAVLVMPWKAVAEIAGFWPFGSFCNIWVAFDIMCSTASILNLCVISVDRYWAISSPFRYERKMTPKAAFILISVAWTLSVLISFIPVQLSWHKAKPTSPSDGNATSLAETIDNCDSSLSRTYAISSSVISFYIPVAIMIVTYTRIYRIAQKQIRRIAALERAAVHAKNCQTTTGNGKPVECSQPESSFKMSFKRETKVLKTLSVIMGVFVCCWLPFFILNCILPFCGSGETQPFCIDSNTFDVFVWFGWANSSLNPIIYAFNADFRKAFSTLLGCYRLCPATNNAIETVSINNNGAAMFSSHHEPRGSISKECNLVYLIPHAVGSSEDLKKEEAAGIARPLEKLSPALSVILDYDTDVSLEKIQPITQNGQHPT
Outline: (§1)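 Tetracycline-induced HEK293 T-REx cells force-coupled to calcium signalling were incubated overnight at 30 C and dye-loaded at room temperature. Calcium flux over 180 s after compound addition flagged agonists; a further 180 s read after EC20 dopamine flagged potentiators.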

[15] = target: D(1A) dopamine receptor (Homo sapiens) (UniProt P21728); assay: HTS Assay for Allosteric Agonists of the Human D1 Dopamine Receptor: Primary Screen for Potentiators (AID 488982)
Outline: as §1

[16] = target: D(1A) dopamine receptor (Homo sapiens) (UniProt P21728); assay: HTS Assay for Allosteric Agonists of the Human D1 Dopamine Receptor: Primary Screen for Antagonists (AID 488983);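 note: calcium flux response to an EC80 dopamine challenge measured with no-wash dye; nearly all actives have a fitted effect of over 65% in size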; note: potency is the fitted concentration of half-maximal effect
Outline: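 Calcium-flux read-out in inducible HEK293 T-REx cells expressing D1, dye-loaded 30–90 min at room temperature. Kinetic reads: 180 s after compound (agonist phase), then 180 s after an EC80 dopamine challenge.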

[17] = target: ATP-dependent 6-phosphofructokinase (Trypanosoma brucei brucei) (UniProt O15648); assay: qHTS Assay to Find Inhibitors of T. brucei phosphofructokinase: hit validation (AID 492961);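 note: luminescence reports ADP formed as PFK phosphorylates fructose-6-phosphate with ATP; series mostly up to about 51 µM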
Outline: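 PFK 1.25 nM, F6P 0.5 mM, ATP 0.1 mM, MgCl2 5 mM, 0.1 M TEA pH 8.0, Tween20 0.01%, BSA 0.1%; 45 min RT. ADP-Glo two-step detection, luminescence. qHTS titration; curve fitting with curve-class categorization.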

[18] = Validation screen for small molecules that induce genotoxicity in human embryonic kidney (HEK293T) cells expressing luciferase-tagged ELG1 (AID 493106)
Outline: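 ELG1-luciferase reporter readout (ONE-Glo, 30 min, room temperature) after 16 hr compound treatment at 37 °C of HEK293T cells at 2,000 per well. Rising luminescence flags genotoxic stress.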

[19] = target: Thioredoxin reductase 1, cytoplasmic (Rattus norvegicus) (UniProt O89049); assay: qHTS Assay for Inhibitors of Mammalian Selenoprotein Thioredoxin Reductase 1 (TrxR1) (AID 488773); details: Potency: inhibition; note: nearly all actives have a fitted effect of over 40% in size; note: potency is the fitted concentration of half-maximal effect
Outline: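 Inhibition is scored from the loss of NADPH fluorescence between first and last reads of an 8-min kinetic run. Selenite (400 uM) was the substrate, added after 15 min compound preincubation at room temperature.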

[20] = target: Methanococcus maripaludis chaperonin (MmCpn) (UniProt Q6LX38); assay: High-Throughput Screening for Modulators of Cytosolic Chaperonin Activity: MmCpn Primary Screen (AID 488978);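 note: 50 nM MmCpn enzyme hydrolysing 30 µM ATP at 37 °C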
Sequence of Methanococcus maripaludis chaperonin (MmCpn) (Q6LX38 1-543): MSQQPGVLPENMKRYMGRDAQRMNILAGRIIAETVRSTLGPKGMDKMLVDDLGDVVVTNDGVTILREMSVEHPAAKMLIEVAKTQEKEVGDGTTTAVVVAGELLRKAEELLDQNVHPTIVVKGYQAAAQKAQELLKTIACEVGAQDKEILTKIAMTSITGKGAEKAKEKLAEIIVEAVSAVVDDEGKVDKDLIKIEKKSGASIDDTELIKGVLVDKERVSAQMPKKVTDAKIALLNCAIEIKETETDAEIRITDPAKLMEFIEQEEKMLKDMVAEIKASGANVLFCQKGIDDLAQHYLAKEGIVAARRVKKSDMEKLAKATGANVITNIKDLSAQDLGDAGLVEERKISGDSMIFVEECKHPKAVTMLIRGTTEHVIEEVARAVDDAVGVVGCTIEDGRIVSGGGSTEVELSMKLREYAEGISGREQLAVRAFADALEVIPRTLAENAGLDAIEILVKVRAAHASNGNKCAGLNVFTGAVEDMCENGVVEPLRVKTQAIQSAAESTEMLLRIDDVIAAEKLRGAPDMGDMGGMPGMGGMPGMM
Outline: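 MmCpn (50 nM final) was preincubated with compound 5 min at RT, then 30 uM ATP (final) was added and the reaction ran 10 min at 37C. ADP produced was detected by Transcreener HTRF (ex 320 nm; em 590/665 nm).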

Measured: Potency

CCN1CCC[C@H]1CNC(=O)c1c(O)c(Cl)cc(Cl)c1OC
not listed: [19] | [20]
inactive: all other assays above

Cc1nc2c([nH]1)c(=O)n(C)c(=O)n2Cc1ccco1
not listed: [13] | [17]
inactive: all other assays above

COc1ccc(CN(CCN(C)C)c2ccccn2)cc1
not listed: [13] | [17] | [20]
inactive: all other assays above

CC1=NS(=O)(=O)c2cc(Cl)ccc2N1
not listed: [15] | [17] | [18]
inactive: all other assays above

CCOC(=O)c1cnc2c(cnn2CC)c1NN=C(C)C
not listed: [13] | [20]
inactive: all other assays above

C[N+](C)(C)CCOC(=O)CCC(=O)OCC[N+](C)(C)C
not listed: [16] | [17] | [19]
inactive: all other assays above

C[C@H](CS)C(=O)N1CCC[C@H]1C(=O)O
not listed: [8] | [9] | [11] | [12] | [17] | [19] | [20]
inactive: all other assays above

CCc1c(C)[nH]c2c1C(=O)C(CN1CCOCC1)CC2 (configuration not stated)
active: [19] 29.9 µM | [16] 14.1 µM
not listed: [11] | [17]
inactive: all other assays above

CN1CCN(C2=Nc3ccccc3Oc3ccc(Cl)cc32)CC1
active: [16] 0.398 µM
not listed: [6] | [7] | [18]
inactive: all other assays above

COc1ccc([C@@H]2Sc3ccccc3N(CCN(C)C)C(=O)[C@@H]2OC(C)=O)cc1
not listed: [9] | [12] | [15] | [17] | [19] | [20]
inactive: all other assays above

NC1=NCC2c3ccccc3Cc3ccccc3N12 (configuration not stated)
active: [16] 15.8 µM
not listed: [6] | [7] | [12] | [13] | [17] | [18]
inactive: all other assays above

CCCOc1ccccc1-c1nc2n[nH]nc2c(=O)[nH]1
not listed: [6] | [18]
inactive: all other assays above

Cc1ccc(/C(=C\CN2CCCC2)c2ccccn2)cc1
not listed: [9] | [10] | [12] | [19]
inactive: all other assays above

CC(C)[N+](C)(CCOC(=O)C1c2ccccc2Oc2ccccc21)C(C)C
active: [6] 3.29 µM | [7] 4.65 µM
not listed: [17] | [18] | [19]
inactive: all other assays above

NCCCNCCSP(=O)(O)O
not listed: [9] | [17] | [19]
inactive: all other assays above

COc1ccc2c(c1OC)C(=O)O[C@@H]2[C@H]1c2c(cc3c(c2OC)OCO3)CCN1C
not listed: [6] | [7] | [11] | [12] | [13] | [17] | [18]
inactive: all other assays above
